# Laboratory results as given in PubChem BioAssay AID1469 (National Center for Advancing Translational Sciences (NCATS), 2008).
# The campaign covered roughly 280,000 compounds. About 180 (0.064%) were called active. The call rests on the fitted dose curve; in most records, active means well fitted inhibition curve with a large enough effect; inconclusive means small, poorly fitted or top-dose-only effect, or effect the other way; inactive means flat fitted curve, though single readings scatter. The sample as a whole holds a higher share of actives than the screen did.
# Biological target: Thyroid hormone receptor beta (Homo sapiens) (UniProt P10828)
# Sequence (P10828 whole entry, looked up): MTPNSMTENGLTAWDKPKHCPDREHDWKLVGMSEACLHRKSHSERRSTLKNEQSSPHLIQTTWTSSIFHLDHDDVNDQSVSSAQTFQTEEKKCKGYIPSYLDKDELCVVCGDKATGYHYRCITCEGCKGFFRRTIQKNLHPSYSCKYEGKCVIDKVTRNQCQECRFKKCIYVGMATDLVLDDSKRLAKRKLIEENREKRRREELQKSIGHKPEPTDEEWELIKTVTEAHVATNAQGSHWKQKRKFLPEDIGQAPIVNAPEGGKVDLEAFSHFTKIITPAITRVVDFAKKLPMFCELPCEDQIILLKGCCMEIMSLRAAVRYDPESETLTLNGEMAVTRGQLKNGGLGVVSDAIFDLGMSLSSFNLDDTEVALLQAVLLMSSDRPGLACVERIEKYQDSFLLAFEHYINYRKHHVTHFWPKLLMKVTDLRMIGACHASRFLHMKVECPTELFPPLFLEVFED
# Experiment: qHTS for Inhibitors of the Interaction of Thyroid Hormone Receptor and Steroid Receptor Coregulator 2; further: nearly all actives have a fitted effect of over 50% in size;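 on activity change, negative = inhibition: plate controls were bound peptide for no effect and peptide without receptor for full effect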
# Details: TRbeta-SRC2 peptide binding, fluorescence polarization, receptor liganded with 1 µM T3; series mostly up to 201 µM; activity change, negative = inhibition: at the top concentration
# Excerpt: NIH Molecular Libraries Probe Production Network [MLPCN]
# NIH Chemical Genomics Center [NCGC]
# Assay Provider: R. Kip Guy, St. Jude Children's Research Hospital
# Thyroid receptor (TR) regulates many homeostatic processes including basal metabolism, cardiovascular function, body weight, and lipid trafficking. TR modulators are potential therapeutics for obesity and hyperlipidemias but current thyroid analogs have undesirable side effects, particularly cardiac stimulation. To identify inhibitors that specifically prevent the interaction of TR with the steroid receptor coregulator 2 (SRC2), a fluorescence polarization assay was screened. This assay detects interaction of the ligand-binding domain of human TRb with a Texas Red labeled SRC2 peptide, corresponding to a 20 amino acid region of the nuclear receptor interaction domain (Arnold et al., 2006). Small molecule inhibitors that block the interaction of TR and SRC2 are detected by a decrease in fluorescence polarization.
# Arnold, L. A.; Estebanez-Perpina, E.; Togashi, M.; Shelat, A.; Ocasio, C. A.; McReynolds, A. C.; Nguyen, P.; Baxter, J. D.; Fletterick, R. J.; Webb, P.; Guy, R. K. A high-throughput screening method to identify small molecule inhibitors of thyroid hormone receptor coactivator binding. Sci STKE 2006, p 13.
# NCGC Assay Protocol Summary:
# For screening, 5 uL/well 0.6 uM TRb and 20 nM SRC2 Texas Red in protein buffer (20mM Tris hydrochloride, 100mM NaCl, 10% glycerol, 1mM EDTA, 0.01% NP-40, 1mM DTT, 1uM T3 and 5% DMSO) was dispensed into black solid 1536-well plates (Grenier) using a solenoid-based dispenser. Following transfer of 23 nL compound or DMSO vehicle by a pin tool, the plates were centrifuged 15 s at 1000 RPM and incubated 5 hr at ambient temperature. The plates were read by an Envision (Perkin Elmer) to detect fluorescence polarization of SRC2 Texas Red (555 nm excitation and 632 nm emission). Data were normalized to unbound (all components except TRb) and bound SRC2 Texas Red controls. In this assay, we provide % activity data for each concentration as well as potencies for the active compounds.
# Keywords: NIH Roadmap, MLPCN, MLI, MLSMR, qHTS, NCGC, qHTS, thyroid hormone receptor, steroid receptor coactivator, fluorescence polarization
# Potency means the concentration at half of the fitted maximal effect.
SMILES,Potency,"activity change, negative = inhibition"
[Ga]#[As],,5.9% (inactive)
CC[N+](C)(CC)CCC[n+]1c(-c2ccccc2)c2cc(N)ccc2c2ccc(N)cc21,44.7 µM (active),
COc1nc(C)nc(NC(=O)NS(=O)(=O)c2ccccc2CCC(F)(F)F)n1,,-2.66% (inactive)
Oc1ccc(C2(c3ccc(O)cc3)c3ccccc3-c3ccccc32)cc1,,1.29% (inactive)
CCOP(=O)(SC(C)CC)SC(C)CC (stereo not given),,-2.05% (inactive)
